39 compounds from the supplement of paper PMC6853941 can be followed below.

For this assay, the system named is MCF10A. Kind of assay: perturbation Mahalanobis distance of morphological profile vs DMSO controls (Mahalanobis distance (SD units)); higher = stronger morphological change, active = 7 or more. Conditions: 72 h. On the procedure:
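MCF10A cells were seeded onto drugs dispensed acoustically into 384-well plates, using one dose per drug chosen from its human peak plasma concentration, and incubated for 72 h at 37 °C. Cells were stained for DNA, tubulin and mitochondria and imaged; 78 CellProfiler features were extracted, plate-normalised and compared with DMSO wells.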

Setting [1] is: screen batch: Batch1_Mahalanobis_Distance.
Where [2] appears, read: screen batch: Batch2_Mahalanobis_Distance.

Molecules are shown by their SMILES. A number with no mark means an inactive call.

Turning to `CNNCc1ccc(C(=O)NC(C)C)cc1` [Procarbazine] (13.6 µM), the “perturbation Mahalanobis distance” value is, setting by setting: under setting [1], 2.07; under setting [2], 2.28.
Consider `CC12CCC(=O)C=C1C=CC1C2CCC2(C)C1CCC21CCC(=O)O1` (stereo not drawn) [Canrenone] (3 µM), for which the “perturbation Mahalanobis distance” value is, setting by setting: under setting [1], 3.06; under setting [2], 3.02.
Turning to `Cc1nnc(C(=O)NC(C)(C)C2=N/C(=C(\O)NCc3ccc(F)cc3)C(=O)C(=O)N2C)o1` [Raltegravir] (22.5 µM), the “perturbation Mahalanobis distance” value is, setting by setting: under setting [1], 6.75; under setting [2], 4.95.
Take `CC1(C)O[C@@H]2[C@@H](CO[C@@]3(COS(N)(=O)=O)OC(C)(C)O[C@@H]23)O1` [Topiramate] (76.6 µM): the “perturbation Mahalanobis distance” value was 2.96 under setting [1] and 3.08 under setting [2].
As to `C1CNCCN1` [Piperazine Hexahydrate] (5.8 µM), the “perturbation Mahalanobis distance” value is 2.12 under setting [1] and 2.76 under setting [2].
Consider `CCN(CC)C(=S)S` [Sodium Diethyldithiocarbamate Trihydrate] (10 µM), for which the “perturbation Mahalanobis distance” value is, setting by setting: under setting [1], 3.67; under setting [2], 3.24.
With `CC/C(=C(\c1ccccc1)c1ccc(OCCN(C)C)cc1)c1ccccc1` [Tamoxifen] (6.7 µM), the “perturbation Mahalanobis distance” value reads like this: under setting [1], 2.61; under setting [2], 2.63.
Regarding `Nc1ncn([C@@H]2O[C@H](CO)[C@@H](O)[C@H]2O)c(=O)n1` [Azacitidine] (15.4 µM), the “perturbation Mahalanobis distance” value under setting [1] is 14.8 (active) and the “perturbation Mahalanobis distance” value under setting [2] is 17.2 (active).
On to `CCCCN(CCCC)CCC(O)c1cc2c(Cl)cc(Cl)cc2c2cc(C(F)(F)F)ccc12` (stereo not drawn) [Halofantrine] (63.9 µM), for which the “perturbation Mahalanobis distance” value by setting is: under setting [1], 7.37 (active); under setting [2], 2.57.
On to `COCc1c(C(C)C)nc(C(C)C)c(/C=C/[C@@H](O)C[C@@H](O)CC(=O)O)c1-c1ccc(F)cc1` [Cerivastatin] (0.46 µM), for which the “perturbation Mahalanobis distance” value reads like this: under setting [1], 13.3 (active); under setting [2], 13.1 (active).
Turning to `C=CC[C@@H]1/C=C(\C)C[C@H](C)C[C@H](OC)[C@H]2O[C@@](O)(C(=O)C(=O)N3CCCC[C@H]3C(=O)O[C@H](/C(C)=C/[C@@H]3CC[C@@H](O)[C@H](OC)C3)[C@H](C)[C@@H](O)CC1=O)[C@H](C)C[C@@H]2OC` [Tacrolimus] (0.09 µM), the “perturbation Mahalanobis distance” value by setting is: under setting [1], 2.64; under setting [2], 2.28.
Take `NC(N)=NC(=O)c1nc(Cl)c(N)nc1N` [Amiloride] (1.1 µM): the “perturbation Mahalanobis distance” value is 5.52 under setting [1] and 3.78 under setting [2].
Consider `CS(=O)(=O)OCCCCOS(C)(=O)=O` [Busulfan] (1.4 µM), for which the “perturbation Mahalanobis distance” value under setting [1] was 2.31 and the “perturbation Mahalanobis distance” value under setting [2] was 2.95.
The like results for `O=C1C(CCS(=O)c2ccccc2)C(=O)N(c2ccccc2)N1c1ccccc1` (racemic) [(+/-)-Sulfinpyrazone] (41.84 µM) were, in that order, 3.46 and 2.61.
For `Cc1ccccc1C(=O)Nc1ccc(C(=O)N2CCC[C@@H](O)c3cc(Cl)ccc32)c(C)c1` [Tolvaptan] (11.1 µM), the “perturbation Mahalanobis distance” value was 2.12 under setting [1] and 6.06 under setting [2].
The like results for `CCC(CC)O[C@@H]1C=C(C(=O)O)C[C@H](N)[C@H]1NC(C)=O` [Oseltamivir Acid] (6.45 µM) were, in that order, 2.37 and 3.03.
`CCCc1nn(C)c2c(=O)[nH]c(-c3cc(S(=O)(=O)N4CCN(C)CC4)ccc3OCC)nc12` [Sildenafil] (0.53 µM): the “perturbation Mahalanobis distance” value was 3.27 under setting [1] and 4.22 under setting [2].
In the case of `CN[C@H]1CC[C@@H](c2ccc(Cl)c(Cl)c2)c2ccccc21` [Sertraline] (3.3 µM), the “perturbation Mahalanobis distance” value is 2.81 under setting [1] and 4.31 under setting [2].
The matching figures for `CN1CCN(CCCN2c3ccccc3Sc3ccc(C(F)(F)F)cc32)CC1` [Trifluoperazine] (0.12 µM): 1.97 and 3.67.
Consider `CN(CCOc1ccc(CC2SC(=O)NC2=O)cc1)c1ccccn1` (stereo not drawn) [Rosiglitazone] (4.2 µM), for which the “perturbation Mahalanobis distance” value is 2.03 under setting [1] and 3.13 under setting [2].
For `C[C@H]1O[C@@H](O[C@H]2[C@@H](O)C[C@H](O[C@H]3[C@@H](O)C[C@H](O[C@H]4CC[C@@]5(C)[C@H](CC[C@@H]6[C@@H]5CC[C@]5(C)[C@@H](C7=CC(=O)OC7)CC[C@]65O)C4)O[C@@H]3C)O[C@@H]2C)C[C@H](O)[C@@H]1O` [Digitoxin] (0.16 µM), the “perturbation Mahalanobis distance” value runs as follows: under setting [1], 12.1 (active); under setting [2], 17.9 (active).
As to `Cc1ccsc1C(=CCCN1CCC[C@@H](C(=O)O)C1)c1sccc1C` [Tiagabine] (2.7 µM), the “perturbation Mahalanobis distance” value reads like this: under setting [1], 2.46; under setting [2], 3.14.
For `CCCSc1ccc2nc(NC(=O)OC)[nH]c2c1` [Albendazole] (28.3 µM), the “perturbation Mahalanobis distance” value is 13.8 (active) under setting [1] and 15.4 (active) under setting [2].
The like results for `CC12CC3CC(C)(C1)CC(N)(C3)C2` [Memantine] (1.3 µM) were, in that order, 4.28 and 3.3.
With `O=C1CC2(CCCC2)C(O)C(=O)N1CCCCN1CCN(c2ncccn2)CC1` (stereo not drawn) [6-Hydroxybuspirone] (0.05 µM), the “perturbation Mahalanobis distance” value is, setting by setting: under setting [1], 3.46; under setting [2], 3.29.
As to `CNC[C@H](O)c1ccc(O)c(O)c1` [Epinephrine] (27.3 µM), the “perturbation Mahalanobis distance” value is 2.67 under setting [1] and 2.89 under setting [2].
For the compound `O=C1OCCN1/N=C/c1ccc([N+](=O)[O-])o1` [Furazolidone] (22.2 µM), the “perturbation Mahalanobis distance” value is 3.46 under setting [1] and 3.27 under setting [2].
On to `Cc1nnc(C(C)C)n1C1C[C@H]2CC[C@@H](C1)N2CC[C@H](NC(=O)C1CCC(F)(F)CC1)c1ccccc1` (stereo partly drawn) [Maraviroc] (11.35 µM), for which the “perturbation Mahalanobis distance” value by setting is: under setting [1], 2.84; under setting [2], 2.67.
The like results for `CC(C)(C)C(=O)OCC(=O)[C@H]1CC[C@H]2[C@@H]3CCC4=CC(=O)CC[C@]4(C)[C@H]3CC[C@]12C` [Desoxycorticosterone Pivalate] (0.72 µM) were, in that order, 4.89 and 3.54.
With `CC(C)N=C(N)/N=C(\N)Nc1ccc(Cl)cc1` [Proguanil] (3 µM), the “perturbation Mahalanobis distance” value by setting is: under setting [1], 2.24; under setting [2], 3.24.
As for `NC(N)=NCC1COC2(CCCCC2)O1` (stereo not drawn) [Guanadrel] (140.7 µM), the “perturbation Mahalanobis distance” value by setting is: under setting [1], 2.66; under setting [2], 2.51.
With `CO[C@@H]1[C@@H](OC(N)=O)[C@@H](O)[C@H](Oc2ccc3c(=O)c(NC(=O)c4ccc(O)c(CC=C(C)C)c4)c(O)oc3c2C)OC1(C)C` [Novobiocin] (90.8 µM), the “perturbation Mahalanobis distance” value is 5.81 under setting [1] and 6.6 under setting [2].
In the case of `Nc1nc2ccc(OC(F)(F)F)cc2s1` [Riluzole] (4.3 µM), the “perturbation Mahalanobis distance” value under setting [1] was 2.51 and the “perturbation Mahalanobis distance” value under setting [2] is 3.82.
The matching figures for `Cc1cc(C)cc(OCC2CNC(=O)O2)c1` (stereo not drawn) [Metaxalone] (38.4 µM): 3.33 and 4.58.
For the compound `CN1C[C@H]2c3ccccc3Oc3ccc(Cl)cc3[C@@H]2C1` [Asenapine] (0.07 µM), the “perturbation Mahalanobis distance” value under setting [1] was 2.56 and the “perturbation Mahalanobis distance” value under setting [2] was 2.47.
In the case of `CNCCCC12CCC(c3ccccc31)c1ccccc12` [Maprotiline] (10.8 µM), the “perturbation Mahalanobis distance” value runs as follows: under setting [1], 3.39; under setting [2], 6.41.
Regarding `NC(=O)[C@@H]1CSSCCC(=O)N[C@@H](CCCCN=C(N)N)C(=O)NCC(=O)N[C@@H](CC(=O)O)C(=O)N[C@@H](Cc2c[nH]c3ccccc23)C(=O)N2CCC[C@H]2C(=O)N1` [Eptifibatide] (5.3 µM), the “perturbation Mahalanobis distance” value reads like this: under setting [1], 2.23; under setting [2], 2.48.
Take `O=C(O)c1cnccn1` [Pyrazinoic Acid] (604.4 µM): the “perturbation Mahalanobis distance” value was 2.79 under setting [1] and 2.79 under setting [2].
On to `NN1CCOC1=O` [3-Amino-2-Oxazolidinone] (49 µM), for which the “perturbation Mahalanobis distance” value was 2.59 under setting [1] and 2.76 under setting [2].
